Measurements taken from the supplement of paper PMC6555819.

Legend:
Assay in all cases: PBM binding z-score (relative to random genomic background probes); higher = stronger binding; sequences stand for … in GC…GCGATTGACAGCGTAGAATGAAGG
[1] = test system: FXR:RXRa (NR concentration 270 nM, RXRa partner concentration 90 nM)
Procedure, shortened: (§1)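 Antibodies against each partner of ligand-free nuclear receptor dimers (one per run) detected binding on custom Agilent 4×180K protein-binding microarrays after 1 h incubation. The double-stranded probes had 34-nt variable regions carrying direct-repeat seeds, single-nucleotide variants, half-site ablations and random human genomic background sequences. Binding z-scores, from regression-normalized fluorescence, use the random background probes as reference.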

[2] = test system: LXRa:RXRa (NR concentration 270 nM, RXRa partner concentration 90 nM)
Procedure, shortened: as §1

[3] = test system: LXRa homodimer (NR concentration 270 nM)
Procedure, shortened: as §1

[4] = test system: LXRb:RXRa (NR concentration 270 nM, RXRa partner concentration 90 nM)
Procedure, shortened: as §1

[5] = test system: LXRb homodimer (NR concentration 270 nM)
Procedure, shortened: as §1

[6] = test system: PPARa:RXRa (NR concentration 270 nM, RXRa partner concentration 90 nM)
Procedure, shortened: as §1

[7] = test system: PPARg:RXRa (NR concentration 180 nM, RXRa partner concentration 90 nM)
Procedure, shortened: as §1

[8] = test system: PPARg:RXRa 270nM:90nM, anti-RXR (NR concentration 270 nM, RXRa partner concentration 90 nM)
Procedure, shortened: as §1

[9] = test system: PPARg:RXRa 30nM:10nM, anti-RXR (NR concentration 30 nM, RXRa partner concentration 10 nM)
Procedure, shortened: as §1

[10] = test system: PPARg:RXRa 90nM:30nM, anti-RXR (NR concentration 90 nM, RXRa partner concentration 30 nM)
Procedure, shortened: as §1

[11] = test system: PPARg:RXRa DBDmut IVT, anti-RXR (DBD mutation: RXRa K156A/R161A, NR concentration 270 nM, RXRa partner concentration 90 nM)
Procedure, shortened: as §1

[12] = test system: PPARg:RXRa IVT, anti-PPARg (NR concentration 270 nM, RXRa partner concentration 90 nM)
Procedure, shortened: as §1

[13] = test system: PPARg DBDmut:RXRa IVT, anti-PPARg (DBD mutation: PPARg1 K132A/R137A, NR concentration 270 nM, RXRa partner concentration 90 nM)
Procedure, shortened: as §1

[14] = test system: PPARg DBDmut IVT, anti-PPARg (DBD mutation: PPARg1 K132A/R137A, NR concentration 270 nM)
Procedure, shortened: as §1

[15] = test system: PPARg homodimer (NR concentration 180 nM)
Procedure, shortened: as §1

[16] = test system: PXR:RXRa (NR concentration 270 nM, RXRa partner concentration 90 nM)
Procedure, shortened: as §1

[17] = test system: PXR homodimer (NR concentration 270 nM)
Procedure, shortened: as §1

[18] = test system: RARa:RXR (NR concentration 270 nM, RXRa partner concentration 90 nM)
Procedure, shortened: as §1

[19] = test system: RARa homodimer (NR concentration 270 nM)
Procedure, shortened: as §1

[20] = test system: RARb:RXRa (NR concentration 270 nM, RXRa partner concentration 90 nM)
Procedure, shortened: as §1

Sequence | PBM binding z-score [1] | PBM binding z-score [2] | PBM binding z-score [3] | PBM binding z-score [4] | PBM binding z-score [5] | PBM binding z-score [6] | PBM binding z-score [7] | PBM binding z-score [8] | PBM binding z-score [9] | PBM binding z-score [10] | PBM binding z-score [11] | PBM binding z-score [12] | PBM binding z-score [13] | PBM binding z-score [14] | PBM binding z-score [15] | PBM binding z-score [16] | PBM binding z-score [17] | PBM binding z-score [18] | PBM binding z-score [19] | PBM binding z-score [20]
ATGTCTAGGTAAGACTCAGTTCAGTGAAGAACGC | -0.0311 | 0.274 | 0.049 | -0.259 | -0.00137 | -0.0837 | 0.0566 | 0.15 | -0.029 | -0.0514 | 0.955 | 0.996 | 0.297 | 0.538 | 0.433 | 0.668 | 1.4 | -0.0923 | 0.712 | 0.132
TCATATAGGTAAACAGGTGAAAGGCCGTAAGTTA | 1.02 | 0.944 | 0.383 | 0.971 | 0.244 | 3.2 | 5.16 | 4.67 | 4.73 | 5.29 | 4.71 | 4.59 | 1.06 | 1.36 | 1.42 | 0.956 | 0.656 | 1.37 | 1.25 | 0.989
TCTTGTAGATCAAAGGTTAAGAACGCCGAAGCCT | 2.02 | 2.28 | 0.21 | 2.16 | 0.138 | 4.96 | 8.19 | 7.86 | 7.43 | 8.26 | 2.38 | 3.76 | 0.351 | 0.234 | 1.19 | 2 | 0.16 | 2.42 | 0.244 | 1.86
ATCTCTAGGTAAGACTCAATTCAGTGAAGAACGC | 0.446 | 0.482 | 0.559 | 0.00858 | 0.847 | 0.0535 | 0.199 | 0.208 | 0.402 | 0.378 | 1.93 | 0.919 | 0.318 | 1.1 | 0.738 | -0.0296 | 0.798 | 0.462 | 1.25 | 0.115
CGTCCACGGTCAGAGAGGTCAGTGAATGCCGAGT | 2.16 | 1.89 | 1.45 | 1.77 | -0.73 | 2.33 | 0.382 | 0.996 | -0.638 | 0.247 | 0.449 | 1.17 | -1.02 | -1.36 | 2.07 | 3.13 | 2.89 | 2.83 | 0.503 | 3.95
TCTTGTAGATCAAGCTGGTTAAGAAAGCCTGAGT | -0.0681 | -0.116 | -0.611 | 0.0138 | -0.299 | 0.383 | -0.868 | 1.04 | 2.54 | 1.73 | 1.49 | 0.0134 | 0.281 | 0.0135 | -0.627 | 0.0638 | 0.0966 | -0.059 | -0.593 | -0.304
GCGACTGGGGCAACGCAGGTTACCATAAGGTTGG | 0.326 | 0.211 | -0.468 | 0.14 | -0.947 | 1.52 | 1.61 | 1.27 | -0.287 | 0.414 | 4.39 | 4.13 | -0.305 | -0.763 | -0.0289 | 0.606 | -0.69 | 0.702 | -1.06 | 1.19
